An excerpt weighted towards active compounds, which were near 10% of everything screened.
CtBP-E1A inh = CtBP/E1A binding inhibition; AlphaScreen GST-E1A/His-CtBP binding, 1536-well; active compounds read low; activity change, % (test concentration not listed); 340,000 compounds, 0.49% hits; AID 651724; in the data active = activity change below about -65%; inconclusive = mostly about -30% to -63%; note: % is set by controls: 0 for no effect and ±100 for the full control effect
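Steps: dispense buffer (Tris pH 8.0, NaCl 300 mM, TCEP 1 mM, BSA, Tween 20); add 5X protein mix (GST-E1A, His-CtBP, 125 nM each); pin 23 nL compound; 2 h at 37 °C, dark; add 5X beads (50 ug/mL); 1 h; read.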
G9a block = blocks human histone lysine methyltransferase G9a. Q96KQ7. G9a H3K9 monomethylation, AlphaScreen, 2 h. Potency, µM (doses to about 102 µM), for inactives: at the top dose activity, negative = inhibition, actives largely listed as inhibitors. 350,000 compounds, 8.8% hits. AID 504332; note: potency is the fitted concentration of half-maximal effect; % is set by controls: 0 for no effect and ±100 for the full control effect; nearly all actives have a fitted effect of over 75% in size
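Using a bead-based AlphaScreen, monomethylated H3K9 product from 2 h room-temperature reactions (G9a 20 nM, peptide 500 nM, SAM 20 uM) was detected with 0.5 ug/mL rabbit anti-H3K9me1 antibody.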
JMJD2A Tudor = JMJD2A Tudor domain (human) inhibition. Potency, µM (series often up to 114 µM), without a hit: top-dose activity change, negative = inhibition, actives largely listed as inhibitors. 390,000 compounds, 4.4% hits. AID 504339. AlphaScreen JMJD2A-Tudor / H3K4me3 peptide binding; note: potency is the fitted concentration of half-maximal effect; % is set by controls: 0 for no effect and ±100 for the full control effect; nearly all actives have a fitted effect of over 50% in size
Target sequence (O75164 whole entry, looked up, the tested form may be a part): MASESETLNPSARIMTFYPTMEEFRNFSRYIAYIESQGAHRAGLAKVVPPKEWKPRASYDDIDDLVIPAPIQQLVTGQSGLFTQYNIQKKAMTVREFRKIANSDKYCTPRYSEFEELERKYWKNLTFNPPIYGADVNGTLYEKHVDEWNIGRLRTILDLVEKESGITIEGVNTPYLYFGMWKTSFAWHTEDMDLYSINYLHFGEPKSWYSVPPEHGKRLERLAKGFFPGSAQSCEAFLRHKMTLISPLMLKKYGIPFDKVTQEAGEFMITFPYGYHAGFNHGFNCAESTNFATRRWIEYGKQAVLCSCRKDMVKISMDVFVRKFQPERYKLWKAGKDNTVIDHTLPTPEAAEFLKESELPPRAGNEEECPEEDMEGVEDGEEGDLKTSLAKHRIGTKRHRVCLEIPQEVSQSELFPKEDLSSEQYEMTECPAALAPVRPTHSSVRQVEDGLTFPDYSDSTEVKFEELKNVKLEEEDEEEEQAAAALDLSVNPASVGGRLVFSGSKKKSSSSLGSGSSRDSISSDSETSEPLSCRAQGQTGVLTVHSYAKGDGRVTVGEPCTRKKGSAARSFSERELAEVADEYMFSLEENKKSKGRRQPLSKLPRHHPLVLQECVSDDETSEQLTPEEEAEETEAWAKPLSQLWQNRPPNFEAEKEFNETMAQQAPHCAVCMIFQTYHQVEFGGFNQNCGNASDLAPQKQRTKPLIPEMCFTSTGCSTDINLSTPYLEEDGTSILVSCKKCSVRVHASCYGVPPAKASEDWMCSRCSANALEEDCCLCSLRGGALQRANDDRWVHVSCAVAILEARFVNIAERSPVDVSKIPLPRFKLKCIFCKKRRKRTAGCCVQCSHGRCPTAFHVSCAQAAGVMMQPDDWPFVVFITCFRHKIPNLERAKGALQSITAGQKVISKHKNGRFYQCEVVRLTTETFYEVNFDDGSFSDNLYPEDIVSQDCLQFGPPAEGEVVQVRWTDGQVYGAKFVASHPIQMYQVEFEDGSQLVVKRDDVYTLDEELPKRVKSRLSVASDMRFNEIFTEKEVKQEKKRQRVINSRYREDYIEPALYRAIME
HP1b chromo inh = HP1-beta chromodomain-methylated histone interaction inhibition; 390,000 compounds, 0.56% hits; AID 540317; P83916; AlphaScreen HP1-beta / biotin-H3K9me3 peptide binding; Potency, µM (titrated, usually from 114 µM), for the others: at the top dose activity change, negative = inhibition, usual class: inhibitors; note: potency is the fitted concentration of half-maximal effect; nearly all actives have a fitted effect of over 70% in size
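Compound inhibition of the preformed complex between 50 nM HP1-beta and 50 nM biotinylated H3K9me3 peptide was read by AlphaScreen. Buffer was PBS pH 7.4 with 0.01% Tween-20. Incubations ran 30 min at room temperature, with 10 ug/mL donor/acceptor beads.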
BAZ2B block = blocks human BAZ2B. AlphaScreen BAZ2B-H3K14Ac peptide displacement. Potency, µM (series often up to 114 µM), inactives show top-dose activity change, negative = inhibition, usual class: inhibitors. 360,000 compounds, 4.4% hits. AID 504333; note: potency is the fitted concentration of half-maximal effect; % is set by controls: 0 for no effect and ±100 for the full control effect; nearly all actives have a fitted effect of over 60% in size
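AlphaScreen displacement: compounds (up to 110uM) incubated 30 min at room temperature with a preformed 50 nM BAZ2B/50 nM biotinylated H3K14Ac peptide complex in PBS pH 7.4 with Tween-20. Donor and acceptor beads at 10 ug/mL final added, 20 min light-protected before reading.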
Six1-Eya2 blk = Six1/Eya2 interaction inhibition; Q15475+O00167; AlphaScreen GST-Six1/His-Eya2 binding, biochemical; active compounds read low; activity change, % (test concentration not listed); 360,000 compounds, 0.56% hits; AID 651725; in the data active = activity change below about -65%; inconclusive = mostly about -30% to -63%; note: % is set by controls: 0 for no effect and ±100 for the full control effect
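Compounds are tested against tagged Six1 and Eya2 proteins bridged by glutathione donor and nickel acceptor beads; after a one-hour incubation at 37 °C without light, AlphaScreen emission is recorded.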
The depositor's hits bear a star; ? = inconclusive; / = not tested or not shown; ! = not active in a repeat; [ ] = dose if it differs, or a comment. Unless noted, calls come from the whole dose curve; as a rule, active = well fitted inhibition curve with a large enough effect; inconclusive = small, poorly fitted or top-dose-only effect; inactive = no such curve, though single readings can be large or run the other way.

SMILES	CtBP-E1A inh	G9a block	JMJD2A Tudor	HP1b chromo inh	BAZ2B block	Six1-Eya2 blk
NC(=O)C(CC(=O)O)NC(=O)[C@@H]1CCCCNc2c(I)cc([N+](=O)[O-])cc2C(=O)N[C@@H](CO)C(=O)NCC(=O)N1 (some centres undefined)	/	28µM*	/	/	?	/
CCN(CC)c1ccc(C2C(C(=O)OCCOC(C)C)=C(C)NC3=C2C(=O)CCC3)cc1 (centres undefined)	-2	10µM*	?	-7%	50µM*	0
CN(C)c1cccc(C(=O)N2CCC(c3ccncc3)CC2)c1	/	-2%[59 µM]	-17%	16%	-13%	/
O=C(O)c1ccc2cccc(O)c2n1	-20	/	-6%	33%	?	-15
COc1ccccc1N1CCN(CCN2C(=O)CC(=C3c4ccccc4-c4ccccc43)C2=O)CC1	-10	/	32µM*	-15%	/	-18
CC[n+]1c(/C=C/C=C2/N(C)c3ccccc3C2(C)C)sc2ccccc21	/	8.9µM*	/	/	/	/
CC1(OC(=O)C2CCCC2)C(=O)C=C2C=C(c3ccsc3)OC=C2C1=O (centres undefined)	-3	?	?	?	50µM*	-10
O=C1c2ccccc2C2=Nc3ccccc3SC(c3cccc(F)c3)C12 (centres undefined)	-4	?	22µM*	28µM*	28µM*	?
O=C(N/N=C/C(Cl)=C\c1ccccc1)c1cnccn1	-85*	-10%	-5%	17%	2%	?
Cc1ccc(NC(=O)/C=C/c2ccc(C)o2)c(C)c1	/	11µM*	?	?	79µM*	/
COc1ccccc1-n1c(=S)sc2c(=O)n(Cc3ccco3)c(SC)nc21	?	13µM*	?	-34%	-38%	-30
Cc1cccc(-n2c(Cn3nc(C)c([N+](=O)[O-])c3C)n[nH]c2=S)c1	0	?	22µM*	-7%	12%[57.1 µM]	0
Cc1ccc(CS(=O)(=O)Cc2ccc(C(=O)NCCc3ccc(Cl)cc3)o2)cc1	/	-22%[59 µM]	-3%	32%	2%	/
O=C(COCc1cc(-c2ccc3c(c2)OCO3)on1)NCc1ccccc1Cl	/	-1%[59 µM]	-29%	-12%	5%	/
COc1ccc(C(=O)CN2CCN(c3ccc(F)cc3)CC2)cc1	/	/	-18%	25%	?	0
Cn1c(N)c(C(=O)COC(=O)c2cc(-c3ccccc3)nc3ccccc23)c(=O)n(Cc2ccccc2)c1=O	1	?	-33%	9%	-10%	-1
COc1ccc(CN2C(=O)c3cccnc3C2O)cc1 (centres undefined)	10	?	?	-23%	40µM*	14
N#Cc1cnc(SCC(=O)c2ccccc2)nc1N	-12	13µM*	-17%	39%	10%	-9
COc1ccc(NC(=O)CN(C)C(=O)CCCc2c[nH]c3ccccc23)cc1	-2	45µM*	?	-5%	?	-20
O=C1NC[C@H](c2ccccc2)N(CCc2cccc3ccccc23)C1=O	4	2%[12.7 µM]	-24%	25%	-3%	-8
COC(=O)c1cc(=O)nc(NN=Cc2ccc(OC)cc2)s1	5	/	/	/	/	5
COC(=O)CCCC1=CC2=C(c3ccccc3)C(=O)C(C)(OC(=O)C3CCCC3)C(=O)C2=CN1Cc1ccc2c(c1)OCO2 (centres undefined)	/	15%[12.7 µM]	?	-3%	?	?
Cc1ccc(CN2CCSc3ccc(C(=O)NCCc4ccccc4)cc32)cc1	/	-1%[59 µM]	-23%	14%	-14%	/
O=C([C@H](O)c1ccccc1)N1CCC[C@H]1CO	10	4%	-5%	17%	-4%	7
CCOc1cccc(C2C=C(c3ccc4c(c3)OCO4)NC(c3ccc(Br)cc3)N2)c1O (centres undefined)	/	/	-22%[57.1 µM]	16%[57 µM]	/	/
O=[N+]([O-])c1cc(-c2ncccn2)c([N+](=O)[O-])s1	-10	28µM*	-24%	20%	?	-12
